# Results filed as inconclusive are left out. Values without a mark were called inactive. Activity calls are given as the source filed them. The call rests on the fitted dose curve; in most records, active means well fitted cell-killing curve with a large enough effect; inconclusive means small, poorly fitted or top-dose-only effect, or effect the other way; inactive means no such curve, though single readings can be large or run the other way.
# Assay: Quantitative High-Throughput drug screen in 47 multiple myeloma cell lines against the NCATS MIPE library collection: EJM_DSMZ cell viability assay (AID 1918926; further: nearly all actives have a fitted effect of over 30% in size)
# Conditions: EJM myeloma cell viability, CellTiter-Glo ATP, 48 h; series mostly up to 45.8 µM; viability, % of control: at the top concentration
# Excerpt: PI: Beverly A. Mock Ph.D.
# Laboratory of Cancer Biology and Genetics,
# Center for Cancer Research, National Cancer Institute,
# National Institute of Health, Bethesda, Maryland
# Drug resistance and disease progression are common in multiple myeloma (MM) patients, underscoring the need for new therapeutic combinations. […] We hypothesized that effective combinations would reduce MYC expression and enhance p16 activity. […] These preclinical data identify potentially useful drug combinations for evaluation in drug-resistant MM and reveal potential mechanisms of combined drug sensitivity.
# Described herein is the primary MIPE qHTS used to cherrypick compounds. Validated compounds were then further tested for potential synergistic activiy.
# [1] Peat TJ, Gaikwad SM, Dubois W, Gyabaah-Kessie N, Zhang S, Gorjifard S, Phyo Z, Andres M, Hughitt VK, Simpson RM, Miller MA, Girvin AT, Taylor A, Williams D, D'Antonio N, Zhang Y, Rajagopalan A, Flietner E, Wilson K, Zhang X, Shinn P, Klumpp-Thomas C, McKnight C, Itkin Z, Chen L, Kazandijian D, Zhang J, Michalowski AM, Simmons JK, Keats J, Thomas CJ, Mock BA. Drug combinations identified by high-throughput screening promote cell cycle transition and upregulate Smad pathways in myeloma. Cancer Lett. 2023 Aug 1;568:216284. doi: 10.1016/j.canlet.2023.216284. Epub 2023 Jun 24. PMID: 37356470; PMCID: PMC10408729.
# SEQUENCE No. (e.g., 1, 2, 3, etc.); […] (e.g., Cells, Incubation, Reagent, etc.); VALUE and DESCRIPTION.
# 1; Cells; 5 uL; white, solid bottom 1536-well Greiner assay plate.
# 2; Compounds; 23 nL; Kalypsis pin tool (Wako USA) equipped with a 1536-well pin head to transfer to the assay plates.
# 3; Incubation; 48 hours; 37C incubation.
# 4; Reagent;5uL; CellTiter Glo (Promega).
# 5; Detector; 425V; Luminescence; Viewlux PerkinElmer.
# NOTES (numbers refer to Sequence numbers above)
# 1. The cell-based screening methods employed in this study were like those previously published. Briefly, the corresponding myeloma cell lines were screened in 1,536-well plates with 500 cells, 5-uL per well for inhibition of cell viability (assessed by measuring ATP levels with CellTiterGlo).
# 2. NCATS MIPE 4.0 library of approved and investigational drugs were added using the Kalypsis pin tool. Wells treated with DMSO only for 100% viability and media only wells for 0% viability were used as controls.
# 3. The assay plates were covered and incubated for 48 hours in a 37C, 5% CO2 incubator with controlled humidity.
# 4. After 48 hours, CellTilter-GloTM luminescent substrate mix (Promega) reagent was added to the assay plate and plates we incubated for 5 min at room temperature.
# 5. Signal was measured as median relative luminescence units on a ViewLux (PerkinElmer) multiplate reader.
# [1] Heske CM, Davis MI, Baumgart JT, Wilson K, Gormally MV, Chen L, Zhang X, Ceribelli M, Duveau DY, Guha R, Ferrer M, Arnaldez FI, Ji J, Tran HL, Zhang Y, Mendoza A, Helman LJ, Thomas CJ. Matrix Screen Identifies Synergistic Combination of PARP Inhibitors and Nicotinamide Phosphoribosyltransferase (NAMPT) Inhibitors in Ewing Sarcoma. Clin Cancer Res. 2017 Dec 1;23(23):7301-7311. doi: 10.1158/1078-0432.CCR-17-1121. Epub 2017 Sep 12. PMID: 28899971; PMCID: PMC6636827.
# Potency means the concentration at half of the fitted maximal effect.
Structure (SMILES),Potency,"viability, % of control"
O=C(Nc1cccnc1)N1CCC(Cc2cccc(Oc3ccc(C(F)(F)F)cn3)c2)CC1,18.7 µM (active),–
Cc1cnc(NC(=O)C2=C(O)c3ccccc3S(=O)(=O)N2C)s1,–,100%
NC(=O)c1cnccn1,–,111%
N=c1nc(N2CCCCC2)cc(N)n1O,–,120%
CS(=O)(=O)c1cccc(CNc2nc(Nc3ccc4c(c3)CCC(=O)N4)ncc2C(F)(F)F)c1,23.5 µM (active),–
Clc1cccc(Cl)c1NC1=NCCN1,–,101%
CCc1cc(Nc2nccc(-c3c(-c4ccc(OC)c(C(=O)Nc5c(F)cccc5F)c4)nc4ccccn34)n2)c(OC)cc1N1CCC(N2CCN(S(C)(=O)=O)CC2)CC1,10.5 µM (active),–
Cc1cc(SCc2sc(-c3ccc(C(F)(F)F)cc3)nc2C)ccc1OCC(=O)O,–,108%
CC(C)(C)NCC(O)c1ccc(O)c(CO)c1 (stereo not given),–,95.3%
COc1nc(-c2ccc3c(c2)OCO3)n(-c2ccc(NC(=O)CSc3ccccc3)cc2)n1,–,115%
Cc1c(CCOc2ccc(C(=O)O)cc2)c2cc(Cl)ccc2n1C(c1ccccc1)c1ccccc1,–,95.1%
Cc1[nH]c(=O)c(C#N)cc1-c1ccc2nccn2c1,–,94.4%
O=NN(CCCl)C(=O)NCCCl,–,103%
Cn1cnc([N+](=O)[O-])c1Sc1ncnc2nc[nH]c12,–,98%
Cc1cc(C=c2sc3nc4ccccc4n3c2=O)c(C)n1-c1ccccc1,6.62 µM (active),–
Cc1[nH]c(=O)c(C#N)cc1-c1ccncc1,–,104%
C[C@]1(c2nc3c(C(N)=O)cccc3[nH]2)CCCN1,–,80%
COc1ccc(CC2=NN3C([C@@H](CCc4ccccc4)[C@@H](C)O)=NC(C)C3C(=O)N2)cc1OC (stereo not given in full),–,104%
CNC(=O)c1ccc(N2C(=S)N(c3ccc(C#N)c(C(F)(F)F)c3)C(=O)C2(C)C)cc1F,–,79.2%
CCCC(CCC)C(=O)O,–,111%

Structure (SMILES),Potency,"viability, % of control"
CCCc1nc2c(C)cc(-c3nc4ccccc4n3C)cc2n1Cc1ccc(-c2ccccc2C(=O)O)cc1,–,111%
Cn1cc(-c2ccc3nnc(C(F)(F)c4ccc5ncccc5c4)n3n2)cn1,–,98.6%
Cc1cccc(-c2nn(C(=S)Nc3ccccc3)cc2-c2ccnc3ccccc23)n1,11.8 µM (active),–
Cc1cc(Nc2nc(N[C@@H](C)c3ncc(F)cn3)ncc2Cl)n[nH]1,2.64 µM (active),–
Oc1ccc(C2CNCCc3c2cc(O)c(O)c3Cl)cc1 (stereo not given),–,76.9%
CC(C=CC1=C(C)CCCC1(C)C)=CC=CC(C)=CC(=O)O,13.2 µM (active),–
C#Cc1cccc(Nc2ncnc3cc(OCCOC)c(OCCOC)cc23)c1,6.62 µM (active),–
CC(C)OC(=O)C1=CN(C(=O)c2ccc(F)c(F)c2)CC(C)(C)c2c1[nH]c1ccccc21,–,108%
O=C(NOC[C@H](O)CO)c1ccc(F)c(F)c1Nc1ccc(I)cc1F,–,107%
OC(CCN1CCCCC1)(c1ccccc1)C1CC2C=CC1C2 (stereo not given),–,119%
C[C@]12CC[C@H](O)CC1=CC[C@@H]1[C@H]2CC[C@]2(C)C(c3cccnc3)=CC[C@H]12,–,84.1% [at 23.2 µM]
O=C(Nc1nc2ccccc2n1CCN1CCOCC1)c1cccc([N+](=O)[O-])c1,4.18 µM (active),–
COc1ccc([C@@H]2CC(=O)c3c(O)cc(O[C@@H]4O[C@H](CO[C@@H]5O[C@@H](C)[C@H](O)[C@@H](O)[C@@H]5O)[C@@H](O)[C@H](O)[C@@H]4O)cc3O2)cc1O,inactive,–
CCOc1cc(C(=O)Nc2ccc(Cl)c(-c3nc4ccccc4[nH]3)c2)cc(OCC)c1OCC,13.2 µM (active),–
COCCNCCCn1c(C(=O)CF)c(-c2ccc(C)cc2)c2c(N)ncnc21,4.18 µM (active),–
COc1cc(Oc2ccnc3cc(OC)c(OC)cc23)ccc1NC(=O)NC(C)c1nccs1 (stereo not given),–,102%
N#Cc1ccc(C(c2ccc(C#N)cc2)n2cncn2)cc1,–,79.4%
c1ccc(-c2nn3c(c2-c2ccnc4cc(OCCN5CCOCC5)ccc24)CCC3)nc1,–,85.2%
NC(=O)C1CCCc2c1[nH]c1ccc(Cl)cc21 (stereo not given),–,83.4%
CN[C@@H](C)C(=O)N[C@H]1CCCC[C@H]2CC[C@@H](C(=O)N[C@@H](c3ccccc3)c3cn(CCCCc4ccc(CCCCn5cc([C@@H](NC(=O)[C@@H]6CC[C@@H]7CCCC[C@H](NC(=O)[C@H](C)NC)C(=O)N76)c6ccccc6)nn5)cc4)nn3)N2C1=O,5.26 µM (active),–
